Here are results for 17 molecules from ChEMBL document CHEMBL1961873, “Compounds: GSK PKIS; Assays: Nanosyn kinase panel” (2012).

For test [1], the target named is Death-associated protein kinase 1 (Homo sapiens) (UniProt P53355). The note with it: at 1 µM.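 Further: each value is a mean inhibition figure.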
The target of test [2] is T1, Serine/threonine-protein kinase DCLK2 (Homo sapiens) (UniProt Q8N568).
T1 sequence (whole entry): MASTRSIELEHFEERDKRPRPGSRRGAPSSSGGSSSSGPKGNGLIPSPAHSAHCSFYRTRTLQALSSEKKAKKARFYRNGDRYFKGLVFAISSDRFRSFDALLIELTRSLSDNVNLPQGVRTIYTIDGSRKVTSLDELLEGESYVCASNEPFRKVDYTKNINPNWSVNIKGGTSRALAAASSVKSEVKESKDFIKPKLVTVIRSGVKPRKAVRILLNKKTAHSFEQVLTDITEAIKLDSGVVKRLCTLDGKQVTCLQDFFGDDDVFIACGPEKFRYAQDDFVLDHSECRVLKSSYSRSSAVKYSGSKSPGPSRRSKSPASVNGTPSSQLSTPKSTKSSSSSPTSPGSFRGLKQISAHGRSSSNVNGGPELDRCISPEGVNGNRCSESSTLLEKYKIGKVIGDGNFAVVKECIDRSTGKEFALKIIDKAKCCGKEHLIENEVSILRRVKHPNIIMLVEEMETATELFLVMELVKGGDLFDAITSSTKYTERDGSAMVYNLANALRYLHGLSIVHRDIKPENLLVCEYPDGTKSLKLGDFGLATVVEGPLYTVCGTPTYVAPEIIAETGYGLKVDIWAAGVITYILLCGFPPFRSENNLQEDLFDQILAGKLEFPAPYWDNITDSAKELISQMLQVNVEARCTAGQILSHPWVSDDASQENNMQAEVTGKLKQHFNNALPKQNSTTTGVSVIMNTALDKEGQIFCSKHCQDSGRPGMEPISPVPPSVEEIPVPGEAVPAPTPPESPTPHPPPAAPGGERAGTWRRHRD
The following applies: at 0.1 µM.

Test [3] addresses T1, Serine/threonine-protein kinase DCLK2 (Homo sapiens). The following applies: at 1 µM.
The target in test [4] is MAP kinase-activated protein kinase 2 (Homo sapiens) (UniProt P49137). The following applies: at 0.1 µM.
MAP kinase-activated protein kinase 2 (Homo sapiens), sequence (P49137 whole entry, looked up): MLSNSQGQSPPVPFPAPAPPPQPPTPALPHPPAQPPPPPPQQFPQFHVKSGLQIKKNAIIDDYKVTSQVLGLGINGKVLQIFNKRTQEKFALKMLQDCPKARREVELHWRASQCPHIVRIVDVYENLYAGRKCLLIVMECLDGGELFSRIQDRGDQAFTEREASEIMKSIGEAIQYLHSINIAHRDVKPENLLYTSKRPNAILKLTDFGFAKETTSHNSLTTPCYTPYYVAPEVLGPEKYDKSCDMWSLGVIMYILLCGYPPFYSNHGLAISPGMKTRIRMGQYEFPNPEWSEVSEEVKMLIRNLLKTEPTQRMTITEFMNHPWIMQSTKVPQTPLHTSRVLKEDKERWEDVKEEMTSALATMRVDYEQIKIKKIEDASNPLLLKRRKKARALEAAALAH
The target is the same in test [5]. The following applies: at 1 µM.
In test [6] the target is MAP kinase-activated protein kinase 3 (Homo sapiens) (UniProt Q16644). The following applies: at 0.1 µM.
MAP kinase-activated protein kinase 3 (Homo sapiens), sequence (Q16644 whole entry, looked up): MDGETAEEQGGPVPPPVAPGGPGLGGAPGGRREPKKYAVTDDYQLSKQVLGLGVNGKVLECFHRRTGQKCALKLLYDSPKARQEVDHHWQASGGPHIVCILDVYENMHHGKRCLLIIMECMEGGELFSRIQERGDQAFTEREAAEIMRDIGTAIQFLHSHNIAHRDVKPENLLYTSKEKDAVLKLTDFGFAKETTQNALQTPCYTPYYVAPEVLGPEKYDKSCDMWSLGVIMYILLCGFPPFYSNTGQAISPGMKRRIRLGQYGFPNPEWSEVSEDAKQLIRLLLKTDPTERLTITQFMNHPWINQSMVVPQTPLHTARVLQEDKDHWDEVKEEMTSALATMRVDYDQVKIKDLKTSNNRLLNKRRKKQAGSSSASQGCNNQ
Test [7] has the same target. The following applies: at 1 µM.
Test [8] concerns the target Serine/threonine-protein kinase MARK1 (Homo sapiens) (UniProt Q9P0L2). The note with it: at 0.1 µM.
Test [9] shares this target. The following applies: at 1 µM.
Test [10] deals with MAP/microtubule affinity-regulating kinase 3 (Homo sapiens) (UniProt P27448). The following applies: at 0.1 µM.
MAP/microtubule affinity-regulating kinase 3 (Homo sapiens), sequence (P27448 whole entry, looked up): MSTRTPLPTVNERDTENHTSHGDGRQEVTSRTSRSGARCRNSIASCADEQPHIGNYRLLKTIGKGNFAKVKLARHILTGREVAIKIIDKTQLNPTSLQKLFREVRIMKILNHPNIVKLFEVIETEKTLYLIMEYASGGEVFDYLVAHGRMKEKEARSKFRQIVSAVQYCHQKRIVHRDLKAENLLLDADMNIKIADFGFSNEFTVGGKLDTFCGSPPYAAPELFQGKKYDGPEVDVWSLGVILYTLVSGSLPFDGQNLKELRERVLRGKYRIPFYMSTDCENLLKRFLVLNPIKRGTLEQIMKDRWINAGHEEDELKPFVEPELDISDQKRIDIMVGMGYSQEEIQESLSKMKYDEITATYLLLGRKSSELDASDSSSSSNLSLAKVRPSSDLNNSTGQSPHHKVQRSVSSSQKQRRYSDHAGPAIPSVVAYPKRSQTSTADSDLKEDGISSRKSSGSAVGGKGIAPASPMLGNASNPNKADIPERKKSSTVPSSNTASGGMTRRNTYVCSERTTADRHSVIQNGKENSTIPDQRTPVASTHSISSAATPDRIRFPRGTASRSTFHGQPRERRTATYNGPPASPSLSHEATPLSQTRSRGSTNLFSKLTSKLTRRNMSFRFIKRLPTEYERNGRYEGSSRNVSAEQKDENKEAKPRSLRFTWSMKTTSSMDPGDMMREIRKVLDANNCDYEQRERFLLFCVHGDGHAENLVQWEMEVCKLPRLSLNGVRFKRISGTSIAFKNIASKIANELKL

Death-associated protein kinase 1 (Homo sapiens), sequence (P53355 whole entry, looked up): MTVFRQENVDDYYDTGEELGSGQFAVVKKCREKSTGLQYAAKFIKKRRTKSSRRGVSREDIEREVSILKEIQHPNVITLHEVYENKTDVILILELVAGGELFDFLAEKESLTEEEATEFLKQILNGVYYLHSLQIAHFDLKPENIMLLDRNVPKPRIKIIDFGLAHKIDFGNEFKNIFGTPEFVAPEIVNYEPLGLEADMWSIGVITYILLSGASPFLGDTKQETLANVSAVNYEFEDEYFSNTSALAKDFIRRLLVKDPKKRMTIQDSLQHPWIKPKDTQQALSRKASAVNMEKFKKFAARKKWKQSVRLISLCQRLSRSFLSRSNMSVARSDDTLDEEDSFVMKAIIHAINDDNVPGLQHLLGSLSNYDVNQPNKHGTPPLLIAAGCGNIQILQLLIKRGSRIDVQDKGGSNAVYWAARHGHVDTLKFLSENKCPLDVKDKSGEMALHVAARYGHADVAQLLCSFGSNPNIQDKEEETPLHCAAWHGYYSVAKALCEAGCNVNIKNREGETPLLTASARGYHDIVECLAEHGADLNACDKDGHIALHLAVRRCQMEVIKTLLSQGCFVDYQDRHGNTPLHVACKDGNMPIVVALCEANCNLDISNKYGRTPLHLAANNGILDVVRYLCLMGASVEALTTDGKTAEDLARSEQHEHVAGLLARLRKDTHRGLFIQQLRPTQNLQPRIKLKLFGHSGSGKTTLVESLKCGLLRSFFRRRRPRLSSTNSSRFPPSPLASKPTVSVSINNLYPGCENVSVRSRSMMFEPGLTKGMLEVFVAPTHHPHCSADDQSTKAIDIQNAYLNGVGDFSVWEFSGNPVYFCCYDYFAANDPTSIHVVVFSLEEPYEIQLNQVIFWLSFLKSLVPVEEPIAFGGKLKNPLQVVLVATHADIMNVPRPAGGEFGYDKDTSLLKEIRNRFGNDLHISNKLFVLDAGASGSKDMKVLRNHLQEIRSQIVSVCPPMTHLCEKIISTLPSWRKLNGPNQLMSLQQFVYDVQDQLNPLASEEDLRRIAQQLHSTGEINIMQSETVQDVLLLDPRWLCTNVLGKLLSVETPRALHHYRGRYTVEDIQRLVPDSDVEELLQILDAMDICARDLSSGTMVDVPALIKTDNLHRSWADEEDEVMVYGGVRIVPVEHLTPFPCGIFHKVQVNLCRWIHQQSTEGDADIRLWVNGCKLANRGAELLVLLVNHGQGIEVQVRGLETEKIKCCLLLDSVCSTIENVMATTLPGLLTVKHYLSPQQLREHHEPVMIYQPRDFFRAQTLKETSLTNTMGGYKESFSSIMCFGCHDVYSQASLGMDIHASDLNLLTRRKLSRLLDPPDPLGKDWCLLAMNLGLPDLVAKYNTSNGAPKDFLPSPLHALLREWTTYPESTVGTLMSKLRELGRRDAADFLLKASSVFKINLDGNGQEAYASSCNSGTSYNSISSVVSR
Serine/threonine-protein kinase MARK1 (Homo sapiens), sequence (Q9P0L2 whole entry, looked up): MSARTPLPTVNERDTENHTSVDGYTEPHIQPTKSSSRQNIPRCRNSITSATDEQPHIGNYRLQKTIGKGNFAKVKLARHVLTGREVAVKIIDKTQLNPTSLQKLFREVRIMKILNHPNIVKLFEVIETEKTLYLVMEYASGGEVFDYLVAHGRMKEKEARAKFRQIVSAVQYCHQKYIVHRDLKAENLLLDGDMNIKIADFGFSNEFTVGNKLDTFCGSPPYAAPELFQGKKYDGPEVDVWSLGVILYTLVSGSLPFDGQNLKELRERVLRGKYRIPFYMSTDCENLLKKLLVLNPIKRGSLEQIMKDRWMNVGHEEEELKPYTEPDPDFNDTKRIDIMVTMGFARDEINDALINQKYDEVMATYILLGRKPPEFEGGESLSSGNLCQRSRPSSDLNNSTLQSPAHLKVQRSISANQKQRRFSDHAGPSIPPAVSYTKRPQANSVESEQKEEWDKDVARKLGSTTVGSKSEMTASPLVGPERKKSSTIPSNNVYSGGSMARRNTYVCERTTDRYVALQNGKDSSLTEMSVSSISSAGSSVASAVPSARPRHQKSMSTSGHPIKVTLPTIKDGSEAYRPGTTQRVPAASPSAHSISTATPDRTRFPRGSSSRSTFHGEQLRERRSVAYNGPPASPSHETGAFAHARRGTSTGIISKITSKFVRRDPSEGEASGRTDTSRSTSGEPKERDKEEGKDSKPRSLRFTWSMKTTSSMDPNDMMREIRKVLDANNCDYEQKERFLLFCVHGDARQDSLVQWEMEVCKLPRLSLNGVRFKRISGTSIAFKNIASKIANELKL

For `CCN(CC)Cc1ccc(Nc2nccc(-c3cnn4ncccc34)n2)cc1`, the inhibition is 1.28% in [1]; -4.15% in test [2]; 1.64% in test [3]; 0.69% in test [4]; 2.01% in test [5]; 2.61% in [6]. Besides, the inhibition in test [7] amounted to 3.32%; in test [8], 4.03%; in [9], 20.9%; in test [10], 4.34%.

As to `CN(C)CCCNc1nccc(-c2c(-c3ccc(F)cc3)nn3cc(C(F)(F)F)ccc23)n1`, the inhibition is 0.77% in test [1]; -2.25% in test [2]; -1.62% in [3]; -0.13% in test [4]; 0.05% in [5]; 8.23% in [6]. For the same molecule, the inhibition in test [7] was 22.7%; in [8], 3.37%; in [9], 1.8%; in [10] it was 3.54%.

Regarding `O=C1Nc2ccccc2/C1=C/Nc1ccc(-n2cncn2)cc1`, the inhibition in test [1] is 7.29%; in test [2], 1.71%; in test [3], -2.02%; in [4], 2.96%; in [5], 2.54%; in [6] it was 3.98%. Moreover, the inhibition is 3.15% in test [7], 5.86% in [8], 25.4% in [9] and 3.28% in test [10].

Consider `Cc1ccc(NC(=O)c2ccoc2)cc1-c1ccc(C(=O)NCC2CC2)cc1`, for which the inhibition is 4.7% in test [1]; -0.46% in test [2]; -0.45% in test [3]; 0.09% in test [4]; -0.32% in [5]; 20% in test [6]. Further, the inhibition amounted to 30.9% in test [7], 0.5% in test [8], 1.39% in test [9] and 1.61% in [10].

Regarding `COc1cccc(/C=N/Nc2ncnc3c2cnn3-c2cccc(OC)c2)c1`, the inhibition in test [1] is -2.35%; in test [2] it was -0.11%; in test [3], 1.93%; in [4] it was 2.15%; in test [5] it was 2.31%; in [6], 2.37%. Further, the inhibition is 2.33% in test [7], 0.69% in [8], 2.26% in [9] and -0.24% in [10].

With `NC(=O)c1cc(-c2ccc(F)cc2)cc(-c2ccncc2)c1N`, the inhibition in test [1] is 1.25%; in test [2] it was -0.12%; in [3] it was -0.85%; in [4], 2.21%; in test [5] it was 1.35%; in test [6] it was 4.03%. In addition, the inhibition in test [7] was determined as 5.82%; in [8], 2.29%; in [9] it was 4.17%; in test [10], 3.27%.

In the case of `CN(c1ccc(NC(=O)Nc2c(Cl)cccc2Cl)cc1)c1ccnc(Nc2cccc(CS(C)(=O)=O)c2)n1`, the inhibition in test [1] was found to be 4.43%; in test [2] it was 3.64%; in [3], 4.12%; in test [4], 0.46%; in [5] it was 1.08%; in test [6], 0.42%. Moreover, the inhibition came to 0.31% in test [7], 3.52% in test [8], 10.8% in test [9] and 2.64% in [10].

For `CNC(=O)c1cncc(/C=C/c2c(C)cccc2C)c1`, the inhibition in [1] was 0.45%; in [2], -0.24%; in test [3], -2.53%; in test [4], 0.41%; in test [5] it was -0.68%; in test [6], 0.6%. Also, the inhibition in [7] was determined as 0.25%; in test [8], 0.88%; in test [9], 0.89%; in test [10], 0.44%.

For the molecule `O=C(NCC1CC1)c1ccc(-c2cccc(C(=O)NC3CC3)c2)cc1`, the inhibition in [1] was 3.86%; in [2], 1.31%; in [3], -0.41%; in test [4] it was 0.95%; in test [5], 1.17%; in [6], 2%. Also, the inhibition in test [7] was determined as 3.94%; in [8], 2.23%; in test [9], 1.62%; in [10], 4.12%.

As to `Cc1nnc(-c2ccc(C)c(-c3ccc(C(=O)NCc4ccc(Cl)cc4)cc3)c2)o1`, the inhibition in test [1] was 1.9%; in [2] it was -1.39%; in [3], -8.11%; in test [4], 1.41%; in [5] it was 0.78%; in test [6], 5.02%. In addition, the inhibition stood at 15.7% in test [7], 2.82% in [8], 4.92% in test [9] and 0.14% in test [10].

Take `COc1ccc2cc(-c3c(-c4ccncc4)nc(-c4ccc([S+](C)[O-])cc4C)n3C)ccc2c1` (stereo not given): the inhibition was -9.4% in test [1]; -1.12% in [2]; 5.6% in [3]; -3.43% in test [4]; -3.96% in test [5]; -6.68% in test [6]. Besides, the inhibition in test [7] is -5.38%; in test [8] it was -1.01%; in test [9], -1.81%; in test [10], 0.61%.

Regarding `O=C1Nc2ccc(I)cc2C1=Cc1cc(Br)c(O)c(Br)c1`, the inhibition in [1] was -4.68%; in [2] it was 0.92%; in [3], 1.91%; in test [4], 1.65%; in [5], 4.08%; in [6] it was 2.77%. Further, the inhibition is 3.75% in [7], 0.84% in test [8], 2.09% in test [9] and -0.57% in [10].

For `O=C(Nc1n[nH]c2nc(-c3ccco3)ccc12)C1CC1`, the inhibition is 8.47% in test [1]; -5.65% in test [2]; -0.3% in [3]; 3.08% in test [4]; 2.89% in test [5]; 7.07% in test [6]. Also, the inhibition is 7.18% in test [7], -0.31% in test [8], 0.25% in test [9] and 3.27% in test [10].

Take `COc1cc(C)c(N(C)C(=O)CN(C)C)cc1Nc1nc(Nc2cccc(F)c2C(N)=O)c2cc[nH]c2n1`: the inhibition is 1.79% in [1]; -2.4% in test [2]; -3.85% in test [3]; -0.22% in [4]; 0.04% in test [5]; 1.56% in [6]. For the same molecule, the inhibition in test [7] amounted to 0.17%; in [8], 0.72%; in [9], 1.97%; in [10], 3.34%.

Consider `COC(=O)Nc1nc2ccc(Sc3ccc(NC(=O)Nc4cc(C(F)(F)F)ccc4F)cc3)cc2[nH]1`, for which the inhibition was 4.23% in test [1]; -1.02% in [2]; 0.05% in [3]; 0.97% in [4]; 0.6% in [5]; 4.28% in test [6]. Further, the inhibition in test [7] is 12.6%; in test [8], 1.73%; in test [9], 2.38%; in [10], 1.35%.

Consider `Nc1nccc(-c2c(-c3ccc(F)cc3)ncn2C2CCC(O)CC2)n1` (stereo not given), for which the inhibition was -0.38% in test [1]; -1.66% in test [2]; 5.59% in [3]; -1.26% in test [4]; -1.57% in test [5]; 30% in test [6]. Also, the inhibition is 36.4% in test [7], -0.13% in test [8], 0.51% in test [9] and -1.63% in [10].

With `Fc1ccc(-c2ncn(CCCN3CCOCC3)c2-c2ccncc2)cc1`, the inhibition in [1] was 2.3%; in test [2], -1.56%; in [3], 5.36%; in test [4], -0.27%; in test [5], -0.32%; in test [6] it was 3.13%. Moreover, the inhibition came out at 14.5% in [7], 0.51% in [8], 0.81% in test [9] and 2.21% in test [10].

The inhibition is the change of the read-out against control, counted positive when it falls.
